The text below walks through data of PubChem BioAssay AID435003 (Sanford-Burnham Center for Chemical Genomics, 2010).

About 1,700 (0.52%) of roughly 330,000 compounds were called active. No stated cut-off is given here; in the data, active means inhibition above about 50%; inactive means the rest. Many of the other results were omitted from the sample, so actives are more common in it than they were.

This experiment in a line: inhibitors of induced NF-kB luciferase reporter, primary screen, TCR NF-kB activation inhibitor project, cell-based, luminescence, uHTS (AID 435003). The note with it: Jurkat, PMA/ionomycin-induced NF-kB luciferase reporter, at 4 µM, hits give high values. For orientation: Reporter assays use an easily measured gene product as a stand-in for the process of interest.
`CCc1ccc(NC2Nc3cc(C)nn3S2)cc1` (stereo not drawn): the inhibition (usually the change of the read-out against control, counted positive when it falls) is -76.8% (inactive). On to `CCN(CC)CCCNC(=O)c1cc2c(=O)[nH]c3ccc(C)cc3c2s1`, for which the inhibition is -1.96% (inactive). `COc1ccc(Nc2cc(C)nc(-n3nc(C)cc3C)n2)cc1`: the inhibition is 68.7% (active). On to `COc1cc(C(=S)NC2CCCCC2)ccc1O`, for which the inhibition was -4.8% (inactive). Take `N#Cc1ccc(-c2ccc(Cl)cc2)nc1Oc1ccc(F)cc1`: the inhibition was -19.4% (inactive).

With `COc1ccc2c(CC(=O)N3CCc4cc(OC)c(OC)cc4C3)coc2c1`, the inhibition is 15.9% (inactive). To `O=C1C=C(c2ccc(Cl)cc2)C(=O)N1Nc1ccccc1` belongs 13.6% (inactive); to `Cc1c(NS(=O)(=O)c2cc(C(=O)NCCc3ccc(F)cc3)cc(Cl)c2Cl)c(=O)n(-c2ccccc2)n1C`, 13.5% (inactive).

As to `CC(=O)NCC(=O)NC1CCCc2c1cnn2-c1ccccc1F` (stereo not drawn), the inhibition was -8.3% (inactive). As to `COc1ccc(-n2nnc3c(=O)n(CC(=O)OCc4ccccc4)cnc32)cc1`, the inhibition was -2.47% (inactive).

Take `O=c1oc2ccccc2cc1-c1cn(-c2ccccc2)c(=S)[nH]1`: the inhibition was 85.2% (active). To `NS(=O)(=O)c1ccc(N=Cc2ccc(Br)s2)cc1` belongs 3.07% (inactive); to `Cc1cc(-c2ccc(C)c(S(=O)(=O)NCCCN(Cc3ccccc3)C(C)C)c2)on1`, 9.13% (inactive); to `Cc1cc(N/N=C\c2ccc(Br)cc2)nc(-n2nc(C)cc2C)n1`, 27.2% (inactive). As to `O=C1Oc2ccccc2C(=O)/C1=C/c1ccccc1O`, the inhibition is 8.95% (inactive). Take `COc1ccccc1N1CCN(S(=O)(=O)c2ccc(Cl)cc2)CC1`: the inhibition was -16.1% (inactive). `COc1ccc(NC(=O)C/C(C)=N/NC(=O)c2cnccn2)cc1Cl`: the inhibition was -12.8% (inactive). On to `C=CCn1c(SCc2c(C)noc2C)nc2sc3c(c2c1=O)CCC(C)C3` (stereo not drawn), for which the inhibition is 69.9% (active). To `O=C(COC(=O)c1ccc([N+](=O)[O-])cc1Cl)NC(=O)c1ccccc1` belongs 3.88% (inactive); to `COc1ccc(-c2cc(C(F)(F)F)n3nc(C(=O)N4CCOCC4)c(Cl)c3n2)cc1`, -15.4% (inactive). As to `COc1cccc(Oc2ccc(N)cc2)c1`, the inhibition was 0.758% (inactive). Regarding `CCC/C=C(\CCC)C(NC(=O)Cc1ccccc1)c1ccc(C(=O)OC)cc1` (stereo not drawn), the inhibition is 25.8% (inactive).

In the case of `O=C(Nc1ccccc1C(F)(F)F)c1cc(-c2ccc(O)cc2)on1`, the inhibition is -35.1% (inactive). Turning to `Cc1ccc(S(=O)(=O)c2nc(-c3cccs3)oc2NCc2cccnc2)cc1`, the inhibition is -3.33% (inactive). For the compound `O=C(CN1C(=O)c2ccccc2S1(=O)=O)NC1CCCCC1`, the inhibition was -1.51% (inactive). For the compound `Cc1cccc(N(C)C(=O)c2cc3c(=O)[nH]c4ccc(C)cc4c3s2)c1`, the inhibition was 65.1% (active). Turning to `Cc1ccc(S(=O)(=O)N(C)C)cc1NC(=O)c1n[nH]c(=O)c2ccccc12`, the inhibition was -17.4% (inactive). With `CSc1nc(N(C)NC(=O)c2cccc(C)c2)c2ccccc2n1`, the inhibition is 57.7% (active). As for `O=C1c2ccccc2C(Nc2ccc3c(c2)OCCO3)N1Cc1ccco1` (stereo not drawn), the inhibition is 4.45% (inactive). Regarding `O=C(Nc1ccc(Cl)cc1)C1c2cccc[n+]2CC(=O)N1Cc1ccc2c(c1)OCO2` (stereo not drawn), the inhibition was -3.1% (inactive).

On to `CC(=O)N1CSCC1C(=O)O` (stereo not drawn), for which the inhibition is -5.84% (inactive).

Take `CCn1c(/C=C/c2ccc([N+](=O)[O-])o2)nc2ccccc2c1=O`: the inhibition is 54.7% (active). As for `CCOc1ccccc1CNS(=O)(=O)c1cc(-c2cc(C)no2)ccc1C`, the inhibition was 18% (inactive).

In the case of `O=C(CSc1nnc(Nc2ccccc2F)s1)NC1CCCC1`, the inhibition is -19.9% (inactive). As to `Cc1ccc(S(=O)(=O)NC(=O)Nc2nc(-c3ccc(F)c(F)c3)cs2)cc1`, the inhibition was -14.8% (inactive).

As to `COc1ccc(CCNC(=O)c2cnc(Cl)c(Cl)c2)cc1`, the inhibition was -35.5% (inactive). In the case of `Cc1ccc(NC(=O)NNC(=O)c2sccc2-n2cccc2)cc1`, the inhibition was 6.7% (inactive). Take `CCCNC(=O)c1cnc(-c2ccccc2)nc1-c1ccccc1`: the inhibition was 17.2% (inactive). As for `O=C(COC(=O)c1ccc(F)c(S(=O)(=O)N2CCOCC2)c1)NCc1ccc2c(c1)OCO2`, the inhibition is -6.67% (inactive).

Turning to `Cc1ccc(S(=O)(=O)Nc2ccc3ncccc3c2)cc1`, the inhibition was 16.8% (inactive). To `CCn1c(SCc2ccccc2)nc2cc(OC)c(OC)cc2c1=O` belongs -6.84% (inactive). On to `Cc1cccc(NS(=O)(=O)c2ccc(-c3cnc(C4CC4)o3)cc2)c1`, for which the inhibition is 54.1% (active). In the case of `CCCC(=O)Nc1nc2ccc(NC(=O)c3cccnc3)cc2s1` it was 40.8% (inactive).

In the case of `Cc1ccc(CN2CCN(Cc3ccc(OCCO)cc3)CC2CCO)o1` (stereo not drawn), the inhibition is 3.63% (inactive). Take `Cn1ccc(=Nc2ccc(NC(=O)c3ccc(N=c4ccn(C)c5ccc([N+](=O)[O-])cc45)cc3)cc2)cc1`: the inhibition is 51.3% (active).

On to `Oc1ccc(/C=N/Nc2ccc(C(F)(F)F)cn2)cc1O`, for which the inhibition was 59.5% (active). To `Nc1nonc1-c1nc2ccccc2n1Cc1ccc(F)cc1` belongs 1.66% (inactive). As for `Cc1ccc(-n2ncc3c2CCCC3NC(=O)c2cnccn2)cc1C` (stereo not drawn), the inhibition is -3.8% (inactive). In the case of `O=C(NCc1ccccc1)C(=O)NCC1OCCN1S(=O)(=O)c1ccc(Br)cc1` (stereo not drawn) it was 13.9% (inactive); in that of `Cc1ccc(NC(=O)Cn2nnc(C(=O)NCc3ccco3)c2N)c(C)c1`, -3.15% (inactive). Regarding `Cc1c(Nc2nc3ccccc3nc2NS(=O)(=O)c2cccs2)c(=O)n(-c2ccccc2)n1C`, the inhibition is -0.383% (inactive).

Regarding `COc1cc(OC)nc(N/N=C(\c2ccccc2)c2ccncc2)n1`, the inhibition was -5.67% (inactive).

As to `Cc1ccc(S(=O)(=O)N2CCN(C(=O)Cc3sc(C)nc3-c3ccc(F)cc3)CC2)c(C)c1`, the inhibition was 0.534% (inactive).

Regarding `Cc1cc(=O)[nH]c(Nc2cccc(Br)c2)n1`, the inhibition was 12.3% (inactive). On to `CC/C(=N\NC(=O)c1c(C)nc2ccccn12)c1ccc(Cl)cc1`, for which the inhibition is -10.6% (inactive). For `Cc1cccc(Nc2nc(NCCO)nc(N3CCCC3)n2)c1`, the inhibition is 5.92% (inactive). `Cc1ccc(N2CCN(c3ccc([N+](=O)[O-])cn3)CC2)c(C)c1`: the inhibition was 50.7% (active). In the case of `COc1ccccc1N1CCN(C(=O)c2cc(=O)c3cc(C)cc(C)c3o2)CC1`, the inhibition was 64.2% (active).

In the case of `COc1ccc(C(=O)NC2CCCc3c2cnn3-c2cccc(C)c2C)c(OC)n1` (stereo not drawn), the inhibition was 29.1% (inactive). Regarding `CC(C)CC(=O)Nc1nnc(S(=O)(=O)N(C)c2ccc(Cl)cc2)s1`, the inhibition was 1.22% (inactive). In the case of `COC(=O)c1ccc(C2CC(=O)Nc3cc(OC)c(OC)cc32)cc1` (stereo not drawn), the inhibition is 8.26% (inactive). `O=C(Nc1ccccc1Cl)/C(Cl)=C(\Cl)S(=O)c1ccccc1` (stereo not drawn): the inhibition is 100% (active).

Take `COc1ccc(CNS(=O)(=O)c2ccc(-c3cnc(C4CC4)o3)cc2)cc1`: the inhibition was 18.4% (inactive).

With `CCOC(=O)[C@H]1[C@H]2COc3ccc(OC)cc3[C@@H]2N2C(=O)c3ccc(F)cc3NC(=O)[C@@]12C`, the inhibition was -10.9% (inactive).

As to `Cn1nccc1C(=O)NC1CCCc2c1cnn2-c1ccc(F)cc1F` (stereo not drawn), the inhibition was 71% (active).

In the case of `C/C(CC(O)(/C=N/O)c1ccccc1)=N\O` (stereo not drawn), the inhibition is -6.87% (inactive). In the case of `COc1ccc(OC)c(CCNC(=O)CCn2ccc3cc(S(=O)(=O)N4CCCC4)ccc32)c1` it was 4.04% (inactive); in that of `O=C(Nc1cccc(S(=O)(=O)N2CCCCC2)c1)c1cncc(Br)c1`, -9.4% (inactive).

In the case of `Cc1cc(C)n(-c2ccc(C(=O)O)cc2[N+](=O)[O-])n1`, the inhibition is -2.8% (inactive). Turning to `O=C(NCCC1CCCCN1S(=O)(=O)c1cccs1)C(=O)Nc1ccc(F)cc1F` (stereo not drawn), the inhibition was 57.9% (active). For the compound `COc1ccc(Cc2cc(-c3ccc(F)cc3)n[nH]c2=O)cc1`, the inhibition was -2.24% (inactive). For the compound `COc1ccc(N(CC(=O)Nc2cc(OC)cc(OC)c2)S(=O)(=O)c2c(C)n[nH]c2C)cc1`, the inhibition is -11.8% (inactive). Regarding `COc1ccc(C(=O)CCC(=O)Nc2ccc(Cl)cc2)cc1`, the inhibition is 10.1% (inactive).

With `O=C(NCC#CCSc1nnc(-c2cccc3ccccc23)o1)c1cccs1`, the inhibition is 51.4% (active). Take `COc1ccc(C(=O)/C=C/Nc2ccccn2)cc1`: the inhibition was 50.4% (active). As for `COc1ccccc1C1CCN(c2ccc([N+](=O)[O-])cn2)CC1`, the inhibition was 1.45% (inactive). For the compound `Cc1onc(-c2ccc(Cl)cc2)c1-c1ccnn1S(=O)(=O)c1ccc(Cl)cc1`, the inhibition is 9.53% (inactive). `Cc1ccc(C(=O)N2CCN(C3CCCCC3)CC2)s1`: the inhibition was -4.14% (inactive). As for `COc1ccccc1NC(=O)C1CCCN1S(=O)(=O)c1ccc(Cl)cc1` (stereo not drawn), the inhibition is -8.88% (inactive). On to `CC(=NCc1ccco1)c1c(C(F)(F)F)[nH]n(-c2nc3ccccc3s2)c1=O`, for which the inhibition was -104% (inactive). Regarding `Cc1noc(C)c1C(=O)N(CC(=O)NC1CCCC1)Cc1ccccc1F`, the inhibition is -8.54% (inactive).

Take `O=C(CCC1CCN(C(=O)c2cccc(Cl)c2F)CC1)Nc1ccccc1`: the inhibition was 2.28% (inactive). In the case of `O=C(O)/C=C/C(=O)NNc1ccc([N+](=O)[O-])cc1`, the inhibition was 9.38% (inactive). Consider `COc1ccc(S(=O)(=O)Nc2ccc3c(c2)OCO3)cc1Cl`, for which the inhibition was -1.75% (inactive).

`O=[N+]([O-])c1ccccc1S(=O)(=O)Nc1cccc2cccnc12`: the inhibition was 70.3% (active). On to `Cc1cc(C)cc(NC(=O)N2CCC(NC(=O)c3ccc(F)cc3)CC2)c1`, for which the inhibition is -8.05% (inactive).

As to `COc1ccccc1CCNC(=O)C(=O)NCCC1CCCCN1S(=O)(=O)c1cccs1` (stereo not drawn), the inhibition was 11.1% (inactive). Turning to `OC(CNCCc1ccc(Cl)cc1Cl)COc1ccccc1` (stereo not drawn), the inhibition was 5.89% (inactive).
